The list is not random: actives were taken first. Their share in the collection is about 0.92%.
FEN1 inh: qHTS Assay for the Inhibitors of Human Flap endonuclease 1 (FEN1); P39748; Recombinant FEN1 flap cleavage, fluorescence, 15 min; Potency, µM (doses to about 114 µM), most hits filed as inhibitors; 390,000 tested, 0.35% active; also: nearly all actives have a fitted effect of over 65% in size
Target sequence (P39748 whole entry, looked up): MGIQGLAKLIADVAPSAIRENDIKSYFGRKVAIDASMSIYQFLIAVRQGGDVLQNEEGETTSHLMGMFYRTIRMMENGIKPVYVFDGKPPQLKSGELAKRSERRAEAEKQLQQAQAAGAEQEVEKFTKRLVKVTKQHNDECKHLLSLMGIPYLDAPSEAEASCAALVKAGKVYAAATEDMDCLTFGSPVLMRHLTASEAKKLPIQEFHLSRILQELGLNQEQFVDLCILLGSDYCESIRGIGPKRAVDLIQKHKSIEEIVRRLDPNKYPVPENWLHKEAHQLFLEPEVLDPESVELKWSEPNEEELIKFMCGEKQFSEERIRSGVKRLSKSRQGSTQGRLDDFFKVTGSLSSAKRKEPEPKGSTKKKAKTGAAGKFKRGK
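Concentration–response screening of FEN1 (10 nM): 15 min compound preincubation at room temperature, reaction started with 50 nM substrate and read at 0 and 15 min. Corrected, normalized data were fitted by a four-parameter Hill equation.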
TDP1 inh: qHTS Assay for Inhibitors of Tyrosyl-DNA Phosphodiesterase (TDP1); Tyrosyl-DNA phosphodiesterase 1 (Homo sapiens), Q9NUW8; AID 485290, 2010; recombinant TDP1, AlphaScreen DNA substrate cleavage; 350,000 tested, 0.28% active; Potency, µM (titrated, usually from 130 µM), hits mostly inhibitors; also: nearly all actives have a fitted effect of over 40% in size
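Enzyme-compound mixtures sat 15 min at room temperature, followed by a 5 min reaction with 15 nM final substrate and 10 min with AlphaScreen beads. Recombinant human Tdp1 was used at 1 nM final.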
APE1 inh: qHTS Assay for Inhibitors of the Human Apurinic/apyrimidinic Endonuclease 1 (APE1); 350,000 tested, 0.35% active; Potency, µM (titrated, usually from 65.8 µM), usual class: inhibitors; recombinant APE1, TAMRA/BHQ-2 abasic DNA cleavage fluorescence; also: nearly all actives have a fitted effect of over 55% in size
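Kinetic fluorescence read (525 ex/598 em nm, three reads 60 s apart) of AP-site incision; signal = third minus first read. Enzyme 0.75 nM, dual-labelled THF duplex 50 nM, compound preincubation 15 min RT.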
BLM inh-1: qHTS Assay for Inhibitors of Bloom's syndrome helicase (BLM); Potency, µM (titrated, usually from 56.1 µM), hits mostly inhibitors; 350,000 tested, 0.2% active; recombinant BLM DNA unwinding, fluorescence dequenching; also: nearly all actives have a fitted effect of over 35% in size
RECQ1 inh-1: qHTS Assay for Inhibitors of RecQ-Like Dna Helicase 1 (RECQ1); AID 2549, 2010; RECQ1 DNA unwinding, red fluorescence kinetic read; ATP-dependent DNA helicase Q1 (Homo sapiens), P46063; 240,000 tested, 0.54% active; Potency, µM (series often up to 57.3 µM), usual class: inhibitors; also: nearly all actives have a fitted effect of over 30% in size
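RECQ1T1 50 nM; forked duplex (20 bp + 30-nt ss tails) 200 nM, ATP 2 mM final; pH 8.0, 2 mM MgCl2, 2.5 ug/ml poly(dI-dC); 15 min compound preincubation; discontinuous kinetic read over 2 h at RT.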
BLM inh-2: qHTS Confirmation Assay for Inhibitors of Bloom's syndrome helicase (BLM); shares compounds with BLM inh-1; BLM DNA unwinding, fluorescence quenching, biochemical; Potency, µM, actives largely listed as inhibitors; 220 tested, 40% active; AID 2585, 2010;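 also: strand separation dequenches TAMRA so unwinding raises red fluorescence; series mostly up to about 69 µM; nearly all actives have a fitted effect of over 45% in size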
RECQ1 conf: Confirmation qHTS Assay for Inhibitors of RecQ-Like Dna Helicase 1 (RECQ1). shares compounds with RECQ1 inh-1. RECQ1 helicase DNA unwinding, fluorescence. Potency, µM (highest dose often 229 µM), actives largely listed as inhibitors. 610 tested, 28% active. AID 2708, 2010; also: nearly all actives have a fitted effect of over 45% in size
ADP FP counter: Counterscreen for RECQ1 Inhibitors: ADP Fluorescence Polarization Displacement Assay | shares compounds with RECQ1 inh-1 | ADP fluorescence polarization displacement counterscreen | Potency, µM (top dose mostly 228 µM), most hits filed as inhibitors | 530 tested, 27% active; also: nearly all actives have a fitted effect of over 45% in size
RECQ1 inh-2: Confirmation qHTS Assay for Inhibitors of RecQ-Like Dna Helicase 1 (RECQ1) - Round 2 Cherry Picks; Potency, µM (highest dose often 119 µM), usual class: inhibitors; recombinant RECQ1 DNA unwinding, red fluorescence; 1,100 tested, 15% active; shares compounds with RECQ1 inh-1; also: nearly all actives have a fitted effect of over 50% in size
Hits are given with their value; n = inactive; u = inconclusive; x = not tested or not shown; [ ] = remark or other dose. Calls follow the shape of the dose curve; as a rule, active = well fitted curve in the direction sought with a large enough effect; inconclusive = small, poorly fitted or top-dose-only effect, or another doubt; inactive = no such curve, though single readings can be large; an effect the other way counts as inactive or inconclusive.

SMILES	FEN1 inh	TDP1 inh	APE1 inh	BLM inh-1	RECQ1 inh-1	BLM inh-2	others
O=C(/C=C/c1ccccc1Cl)Nc1ccc2c(c1)C(=O)NC2=O	n	n	13µM	32µM	n	u
CN(C)[C@H]1C(=O)C(C(=O)NCN2CCCC2)=C(O)[C@]2(O)C(=O)C3=C(O)c4c(O)cccc4[C@](C)(O)[C@H]3C[C@H]12	x	0.2µM	x	14µM	x	20µM
COc1cccc(C2/C(=C(\O)c3ccc4c(c3)OCCO4)C(=O)C(=O)N2CCN(C)C)c1 (configuration not stated)	n	n	u	8.9µM	n	n
CCN(CC)CCCNc1nc(-c2ccccc2)nc2ccccc12	n	n	n	n	n	x
CC(=O)C(Sc1ccc2nnc(-c3ccc(C)cc3)n2n1)C(C)=O	n	n	n	n	u	x	RECQ1 inh-2=u
Nc1c(C(=O)NC2CC2)sc2nc3c(c(-c4ccco4)c12)CC/C3=C/c1ccco1	5.6µM	n	n	5.6µM	n	u
O=C(Cn1c(SCc2cccc(F)c2)nc2cccnc21)Nc1ccc(F)c(Cl)c1	n	n	x	n	x	x
CCOc1ccc(NC(=O)CN(c2ccc(Cl)cc2C)S(=O)(=O)c2ccccc2)cc1	n	n	x	n	x	x
CCOc1ccc2[nH]c(=O)c(C(c3nnnn3Cc3ccco3)N3CCN(C)CC3)cc2c1 (configuration not stated)	n	n	u	1.1µM	7.1µM	n	RECQ1 conf=n;ADP FP counter=45µM;RECQ1 inh-2=n
Cc1cc(-c2csc(NC(=O)C3=COCCO3)n2)c(C)n1C	n	n	n	x	x	x
O=C(c1csnn1)N1CCC2(CC1)CN(c1ccccn1)C2	x	x	n	n	n	x
Cc1ccc(-c2nn3c(C)nnc3s2)cc1NC(=O)c1ccc(-c2cccc(Cl)c2)o1	u	n	n	n	13µM	n	ADP FP counter=n;RECQ1 inh-2=u
CC(C)(C)c1cc(/C=C(\C#N)C(N)=S)cc(C(C)(C)C)c1O	x	n	u	x	u	x
CCOc1ccc(-c2nc(SCC(=O)Nc3cc(F)ccc3F)n3[nH]c(=O)cc3n2)cc1	n	x	x	10µM	x	11µM
Cc1cc(=O)[nH]c2c(N=Nc3ccc(O)cc3)c(N)nn12	n	n	u	16µM	n	u
CCOc1ccc(-c2nc(SCC(=O)Nc3ccc(C)c(C)c3)n3[nH]c(=O)cc3n2)cc1	u	n	x	14µM	x	18µM
COc1ccc(C(=O)Nc2nnc(SCc3cc(=O)c4cc(C)cc(C)c4[nH]3)s2)cc1	n	n	x	20µM	x	18µM
NC(=O)c1sc2nc3c(c(-c4ccco4)c2c1N)CCC3	n	n	n	n	n	x
Cc1ccc(-c2nc(NC(=O)CSc3cc(C)c4ccccc4n3)ns2)cc1	u	n	u	6.3µM	n	18µM

Screens: PubChem BioAssay, National Center for Advancing Translational Sciences (NCATS)
